For 51 compounds, Percent Effect results are on record in ChEMBL document CHEMBL3988442, “University of Dundee, Small-Polar-MMV Screening Library” (2021).

The target in test [1] is T1, Aspartate--tRNA(Asp/Asn) ligase (Mycobacterium tuberculosis (strain ATCC 25618 / H37Rv)) (UniProt P9WFW3). Also: in the data most compounds retested in dose-response had high values.
T1 sequence (whole entry): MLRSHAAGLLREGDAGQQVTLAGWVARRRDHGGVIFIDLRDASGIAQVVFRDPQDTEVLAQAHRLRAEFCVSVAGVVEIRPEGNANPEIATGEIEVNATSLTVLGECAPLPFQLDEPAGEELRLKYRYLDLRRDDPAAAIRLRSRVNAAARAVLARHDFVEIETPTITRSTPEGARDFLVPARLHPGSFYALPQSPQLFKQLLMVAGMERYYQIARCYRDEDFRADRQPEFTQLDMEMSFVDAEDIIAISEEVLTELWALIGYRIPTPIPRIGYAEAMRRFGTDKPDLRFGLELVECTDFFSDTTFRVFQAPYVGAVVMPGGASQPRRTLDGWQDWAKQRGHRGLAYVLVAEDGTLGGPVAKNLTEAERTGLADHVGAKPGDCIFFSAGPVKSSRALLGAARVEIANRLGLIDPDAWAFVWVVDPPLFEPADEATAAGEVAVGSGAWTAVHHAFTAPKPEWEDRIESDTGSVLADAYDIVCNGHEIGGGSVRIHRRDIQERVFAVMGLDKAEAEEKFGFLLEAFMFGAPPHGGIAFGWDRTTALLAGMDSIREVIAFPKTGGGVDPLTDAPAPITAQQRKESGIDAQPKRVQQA
The test is described as follows: Assay for Asp RNA synthetase-1 from Mycobacterium tuberculosis. The format is functional. Further details: scale not given: direction of the effect not stated beside the values. As to conditions: 30 µM.

Test [2] deals with Shiga toxin 2 (Escherichia coli O157:H7) (UniProt P09385+P09386). Put plainly: E. coli 0.157:H7 Shiga Toxin SOP - stx2 screening assay. The format is functional. Also on record: scale not given: direction of the effect not stated beside the values. To be noted: 30 µM.

For the compound `N#CCCN(C(=O)CN1CCCC1c1ccsc1)c1ccccc1F` (configuration not stated), the figures for the Percent Effect in test [1] and in test [2] were -3.67% and 4.76%, respectively.

As to `CCOc1ncccc1C(=O)N1CCCC(c2nccn2CCOC)C1` (configuration not stated), the Percent Effect is -4.25% in test [1] and -0.308% in test [2].

Consider `Cc1ncc(C)c(N2CCCC(CO)(Cc3cccc(Cl)c3)C2)n1` (configuration not stated), for which the Percent Effect in test [1] is 2.71%; in test [2], -21.4%.

For the compound `COc1ccc(-c2cnc(CN3CCn4c(C)nnc4C3)o2)cc1`, the Percent Effect in test [1] is 0.144%; in test [2], -27.2%.

On to `CCN(CC1CCOC1)C(=O)c1ccccc1N1CCOCC1` (configuration not stated), for which the Percent Effect in test [1] was -0.562%; in test [2], 23.4%.

Turning to `Cc1ccc(N2CC[C@H]3O[C@@H](C(=O)NCc4ccco4)CC[C@H]32)nn1`, the Percent Effect in test [1] is 12.5%; in test [2], -10.5%.

Regarding `Cc1ccoc1C(=O)NCC(Cc1ccc(F)cc1)C(N)=O` (configuration not stated), the figures for the Percent Effect in test [1] and in test [2] were -2.1% and 9.66%, respectively.

On to `CCc1ccc(CN2CCC3(CC2)CNC(=O)CO3)o1`, for which the Percent Effect in test [1] was -0.662%; in test [2], -2.48%.

As to `Cc1cnn(CCC(=O)N2CCCN(c3ncccc3C#N)CC2)c1`, the Percent Effect in test [1] was -6.54%; in test [2], -34.1%.

`COc1ccc(CN2CCN(C(C)c3nc(C4CC4)no3)CC2)cc1` (configuration not stated): the figures for the Percent Effect in test [1] and in test [2] were -3.61% and 0.241%, respectively.

On to `O=C1CC2(CCN(CC3CC3)C2)CN1c1cccc(F)c1` (configuration not stated), for which the Percent Effect in test [1] is 0.607%; in test [2] it was -32.8%.

As for `CN(Cc1ccco1)C[C@H]1OC[C@@H]2CCN(Cc3cccs3)C[C@@H]21`, the Percent Effect is 3.35% in test [1] and -17.4% in test [2].

For `CN1CC(C(=O)NC(C)(C)C)CC1=O` (configuration not stated), the Percent Effect is 0.616% in test [1] and -21.3% in test [2].

`CCS(=O)(=O)NC[C@]12COC[C@H]1CN(Cc1cccc(OC)c1)C2`: the Percent Effect in test [1] stood at 0.596%; in test [2] it was 1.39%.

`CCc1ccc(CN2CCC3(CC2)NC(=O)CC3c2ccncc2)o1` (configuration not stated): the Percent Effect is 7.7% in test [1] and -9.95% in test [2].

In the case of `Cc1nn(C)c(C)c1C1COCCN1C(=O)c1n[nH]c2ccccc12` (configuration not stated), the figures for the Percent Effect in test [1] and in test [2] were -1.46% and -15.4%, respectively.

With `CSCC(=O)N1C[C@H]2CC[C@@H]1CN(Cc1ccccc1)C2`, the Percent Effect in test [1] was 4.28%; in test [2], -4.7%.

With `Cn1cc(NC(=O)N2CCC(NS(C)(=O)=O)CC2)ccc1=O`, the Percent Effect in test [1] was 57.4%; in test [2], -31.1%.

Consider `Cn1cc(Cl)cc1C(=O)N1CCCN(Cc2cccs2)CC1`, for which the Percent Effect is -5.24% in test [1] and 19.8% in test [2].

Take `O=C(Cn1cc(C(=O)O)ccc1=O)Nc1ccc(Cl)cc1F`: the values for the Percent Effect in test [1] and in test [2] were -4.96% and -33.4%, respectively.

Consider `CCOc1cccc2c1OCC(C(=O)NS(=O)(=O)Cc1ccccc1)=C2`, for which the Percent Effect in test [1] was -0.211%; in test [2] it was 23.7%.

Turning to `CCCc1cc(C(=O)N2CCOC(c3nc(-c4cccs4)no3)C2)no1` (configuration not stated), the Percent Effect in test [1] was -0.544%; in test [2] it was -10.2%.

`Fc1ccc(OCc2noc(CN3CCc4cncnc4C3)n2)cc1`: the Percent Effect in test [1] was -0.7%; in test [2], -1.88%.

For `CC(C)c1nc(C(=O)NCCn2ccnc2)nn1-c1cccc(F)c1`, the Percent Effect in test [1] is -3.06%; in test [2] it was 32.1%.

For the compound `CS(=O)(=O)NC1CCN(C(=O)NCCc2ccccc2F)CC1`, the Percent Effect was -3.88% in test [1] and -19.2% in test [2].

Take `NC(=O)NCCC(=O)NCc1cccnc1N1CCc2ccccc2C1`: the Percent Effect in test [1] was -1.71%; in test [2] it was 6.61%.

On to `Nc1nccc(NCc2cc3n(n2)CCCN(C2CCCCC2)C3)n1`, for which the Percent Effect was -6% in test [1] and -9.53% in test [2].

With `c1ccc(-c2ccc3nc(C4CCN(CC5CC5)CC4)nn3c2)cc1`, the Percent Effect was 1.41% in test [1] and -51.6% in test [2].

On to `Cc1cc(C2CCCN2CC(=O)N(CCC#N)c2ccccc2F)on1` (configuration not stated), for which the Percent Effect in test [1] worked out at 3.09%; in test [2] it was 0.491%.

Regarding `CCc1ccc(NC(=O)C2OC(c3cccs3)=NN2C(C)=O)cc1` (configuration not stated), the Percent Effect in test [1] was -1.78%; in test [2] it was -90%.

Take `Cc1ncsc1C(=O)N(C)Cc1cccc(Cl)c1`: the Percent Effect was -1.26% in test [1] and 17.9% in test [2].

As to `Nc1nc2nc(C3CCCN(C(=O)c4cscn4)C3)ccc2s1` (configuration not stated), the values for the Percent Effect in test [1] and in test [2] were 0.603% and -35.5%, respectively.

As to `O=C(CCc1nccs1)N1CCN(c2ccccc2F)CC1`, the Percent Effect is -6.57% in test [1] and -11.9% in test [2].

On to `Cc1nn(C)c(N(C)C)c1CNCc1cccnc1`, for which the Percent Effect in test [1] is -1.51%; in test [2], -13%.

As to `CC[C@H](C)[C@H](NC(=O)c1ccccc1-n1cnnn1)C(=O)OC`, the values for the Percent Effect in test [1] and in test [2] were 3.95% and -29.9%, respectively.

As for `CCN1CCN(C2CCN(Cc3noc(C)n3)CC2)C1=O`, the Percent Effect in test [1] was -5.45%; in test [2], -25.5%.

For the compound `COCC(=O)N1CCC(c2noc3nc(C)cc(C(F)(F)F)c23)CC1`, the Percent Effect was 3.71% in test [1] and -10.9% in test [2].

Turning to `Cc1cc(C(=O)NCc2ccnc(N3CCN(C)CC3)c2)c(C)s1`, the figures for the Percent Effect in test [1] and in test [2] were -3.03% and -30.4%, respectively.

Take `CCN(CC)C(=O)c1ccn(COc2cc(C)cc(C)c2)n1`: the Percent Effect in test [1] is -7.43%; in test [2], -39.1%.

For the compound `CNC(=O)N1C[C@H]2CC[C@@]3(N=C(c4ccccc4)NC3=O)[C@H]2C1`, the Percent Effect was 4.9% in test [1] and -20.9% in test [2].

On to `CCCc1nc(CN2CCCC2Cn2cncn2)cs1` (configuration not stated), for which the values for the Percent Effect in test [1] and in test [2] were -4.65% and -7.55%, respectively.

As for `COc1ccc(-c2noc(C(=O)NCCN3CCCCC3)n2)cc1OC`, the Percent Effect was -1.25% in test [1] and -77.4% in test [2].

As to `CCn1cc(NC(=O)C2CCN(Cc3ccccc3C#N)CC2)cn1`, the values for the Percent Effect in test [1] and in test [2] were 1.7% and -53.9%, respectively.

As to `O=C(C1CCOC1)N1CC[C@@H](O)[C@@H]1Cc1ccccc1` (some centres not stated), the Percent Effect is -2.71% in test [1] and -16.7% in test [2].

With `O=C(CCN1CCCC1C1CCCCC1)N1CCc2sccc2C1` (configuration not stated), the Percent Effect in test [1] came out at 2.02%; in test [2], 8.04%.

For `Cc1noc(C)c1CNC(=O)c1ccc(NC2CC2)nc1`, the results for the Percent Effect in test [1] and in test [2] were 3.65% and 13.4%, respectively.

Take `Cc1cc(NC(=O)NCC(C)O)n(C)n1` (configuration not stated): the Percent Effect in test [1] is -2.68%; in test [2], -5.14%.

As for `COc1cccc(-c2nccnc2C2CCN(C(C)=O)CC2)c1`, the Percent Effect in test [1] is -3.41%; in test [2], 16.4%.

For `Cc1cc(C)n(C2CCCN(C(=O)Cc3csc(C)n3)C2)n1` (configuration not stated), the results for the Percent Effect in test [1] and in test [2] were -6.85% and 5.9%, respectively.

In the case of `Cc1cc(-c2cnc(N3CCNC(=O)C3)nc2-c2ccc(C)o2)on1`, the Percent Effect was -1.93% in test [1] and -18.2% in test [2].

For `Cc1ccsc1C(=O)N1CC(C(=O)N2CCOCC2)C2(CCOCC2)C1` (configuration not stated), the Percent Effect in test [1] is 7.88%; in test [2], -8.92%.
